Screening results from PubChem BioAssay.
Rows were chosen to be rich in hits. Some 1.7% of all compounds tested hit in one or more screens of this group.
MT1-MMP txn act: MT1-MMP promoter reporter activation – cell-based, luciferase luminescence, primary screen; activation factor at 10 µM; HT1080 MT1-MMP promoter luciferase reporter, overnight; hits give high values; actives 0.16% (n = 86,000); AID 750, 2007;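 active means activation factor of at least 2 for MT1-MMP transcription at 10 µM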
Measles CPE: compounds protecting cells from measles virus cytopathic effect, primary screen, measles RdRp inhibitor project, single point, MLSMR library, absorbance. Measles virus-infected cells, CPE protection. protection (pct of control), % at 4 µM. actives 1.5% (n = 140,000). AID 841, 2007; in the data active means protection mostly above about 24%, no sharp cut-off; inactive means mostly below about 26%
Smad3 inh: Smad3/FoxH1 peptide binding inhibitors, primary screen, biochemical, TR-FRET; inhibition, % at 25 µM; Mothers against decapentaplegic homolog 3 (Homo sapiens), P84022; actives 0.29% (n = 88,000); TR-FRET Smad3/Dy647-FoxH1 peptide binding, europium anti-His; AID 630, 2007;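 active means compounds that reduce the energy-transfer binding signal between the protein and its labelled peptide by more than half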;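 further: 0% = Smad3 plus labelled peptide maximal FRET and 100% = peptide-only background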
Target sequence (P84022 whole entry, looked up): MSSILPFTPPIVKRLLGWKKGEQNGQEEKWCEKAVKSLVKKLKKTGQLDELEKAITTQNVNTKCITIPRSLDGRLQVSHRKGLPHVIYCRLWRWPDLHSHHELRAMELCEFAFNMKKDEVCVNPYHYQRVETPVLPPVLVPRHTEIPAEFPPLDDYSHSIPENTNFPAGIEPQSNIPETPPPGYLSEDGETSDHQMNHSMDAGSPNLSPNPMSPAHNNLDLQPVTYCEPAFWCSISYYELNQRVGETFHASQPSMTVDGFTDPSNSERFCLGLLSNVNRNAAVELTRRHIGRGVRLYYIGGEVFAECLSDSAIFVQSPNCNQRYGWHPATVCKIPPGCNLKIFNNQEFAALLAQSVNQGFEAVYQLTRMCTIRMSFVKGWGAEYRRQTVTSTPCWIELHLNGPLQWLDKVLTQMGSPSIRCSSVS
* hit, by the source's call; x = not tested or not shown.

SMILES	MT1-MMP txn act	Measles CPE	Smad3 inh
CCC(=O)Nc1ccc(Nc2nc(C)c([N+](=O)[O-])c(Nc3ccc(NC(=O)CC)cc3)n2)cc1	x	8.0	x
CCN(CC)S(=O)(=O)c1ccc(-n2cnnn2)c(C)c1	1.2	48.4*	1.9
COc1ccc(N2CCN(Cc3nc4ccccc4n3C)CC2)cc1	x	37.1*	x
COc1ccccc1NC(=O)C1=C(C)NC2=C(C(=O)CC(c3ccc(OC)c(OC)c3)C2)C1c1coc2ccccc2c1=O (stereo not given)	x	2.1	x
Cc1nn(-c2ccccn2)c(C)c1Oc1ccccc1O	1.2	0.4	-9.0
CC(C)(C)c1cc(NC(=O)c2cccc(S(=O)(=O)N3CCOCC3)c2)no1	x	6.2	x
CN(Cc1cc(Br)cc(Br)c1O)Cc1c(O)ccc2ccccc12	x	x	7.2
CC(C)C(=O)Cc1ccc2ccccc2n1	x	x	6.5
COc1ccc(-c2nc(N)c3ncn([C@H]4O[C@H](CO)[C@@H](O)[C@@H]4O)c3n2)cc1	x	x	5.9
Cc1ccc(Cl)cc1NC(=O)CSC(N)=O	1	39.0	-2.3
O=C(NCC(c1cccs1)N1CCOCC1)c1ccccc1NS(=O)(=O)c1cccc([N+](=O)[O-])c1 (stereo not given)	x	31.6*	x
CCOc1ccc(N=C(C)c2ccccc2O)cc1	x	15.6	x
O=C(ONc1ccc(N=NC(=O)c2ccccc2O)cc1)c1ccccc1	1.2	2.5	-2.9
CC(=O)N1c2ccccc2N(Cc2ccc(C)cc2C)C(=O)C1(C)C	0.4	7.8	10.1
CSc1ccc(NC(=O)N2CC=C(n3c(=O)[nH]c4ccccc43)CC2)cc1	x	4.1	x
CCC1(c2ccc(F)cc2)NC(=O)N(CC(=O)c2ccc[nH]2)C1=O (stereo not given)	1.1	30.1*	x
CC(C)=CC(=O)OCC(=O)Nc1ccccc1Cl	1.1	81.5*	2.5
NNC(=O)c1nn(-c2ccc(Cl)cc2)ccc1=O	x	5.9	x
Cc1cc(C(=O)Cn2nnc3ccccc3c2=O)c(C)n1-c1ccccc1F	0.7	96.6*	6.6
CC1CC(C)CN(c2ncc3c(n2)CC(c2ccccc2)CC3=O)C1 (stereo not given)	1.2	41.9*	18.1
NC(=O)C1C(c2ccccc2)=C1c1ccccc1	1	56.8*	0.4
O=S(=O)(O)c1cc(N=Nc2cccc3ccccc23)c(O)c2ncccc12	x	x	34.8
O=C(O)c1nn(-c2ccccc2-c2n[nH]c(=O)[nH]c2=O)c(=O)[nH]c1=O	x	x	18.2
COc1ccccc1CNC(=O)c1ccccc1N	x	36.6*	-3.1
COc1ccc(OC)c(N(CC(=O)Nc2ccccc2C(=O)NCc2ccco2)S(C)(=O)=O)c1	1.2	8.1	2.6
SMILES	MT1-MMP txn act	Measles CPE	Smad3 inh
CC(=O)CSCc1ccccn1	x	x	29.2
Cn1c(=O)c2[nH]c(N=NN3CCN(CCO)CC3)nc2n(C)c1=O	x	x	8.0
Cc1nn(-c2nc3ccccc3s2)c(C)c1Oc1ccccc1O	1.6	43.8*	13.8
O=S(=O)(NCCOc1ccccc1)c1ccc2ccccc2c1	x	18.4	x
COc1ccc(CCNC(=O)CSc2nn(-c3ccccc3)c(=S)s2)cc1OC	x	19.8	x
CCCCn1c(N)c(N(CCC(C)C)C(=O)COC(=O)c2ccco2)c(=O)[nH]c1=O	1	31.1*	-6.4
Cc1c2cnccc2c(C)c2c1c1ccccc1n2CCOC(=O)c1ccccc1	x	x	-6.8
CC(C)(C)c1ccc(S(=O)(=O)N(CCCN2CCOCC2)Cc2cccs2)cc1	x	0.4	x
O=C(OCC(=O)c1c[nH]c2ccccc12)C1=COCCO1	2.1*	8.1	9.6
Cc1ccc(C)n1-n1cnc2sc3c(c2c1=O)CCC3	1.1	8.0	2.7
CN(C)Cc1cc(C(C)(C)C)ccc1-c1ccc(C(C)(C)C)cc1CN(C)C	x	x	69.9*
O=C(O)c1ccccc1CN1CCC[C@@H](C(=O)O)C1	x	x	-3.2
COc1cc(/C=N/NC(=O)CCc2ccccc2)ccc1O	x	3.1	x
CCc1nnc(NC(=O)CSc2nnc(-c3ccc(NS(=O)(=O)c4ccccc4)cc3)o2)s1	x	7.8	x
NC(=O)NC(=O)[C@H]1CCCC[C@@H]1C(=O)O	x	x	-4.6
COc1ccc(N/C(=C(/C(Cl)=C(Cl)Cl)[N+](=O)[O-])n2nnc3ccccc32)cc1OC	1	52.0*	1.9
CCN1C(=O)C(NC(C)=O)c2cc(OC)ccc21 (stereo not given)	1.2	8.3	1.0
NC(=O)NC(CC(=O)OCC(=O)NC(=O)NCc1ccco1)c1ccc(Cl)cc1 (stereo not given)	1.1	1.7	-0.1
CC(C)(C)NC(=O)c1ccc2nccnc2c1	1	52.0*	-2.6
O=C(COc1ccccc1)NCC1CCCO1 (stereo not given)	x	4.0	-3.4
O=C(Nc1ccccc1C(=O)NCc1ccco1)c1ccccc1	1.1	13.2	8.4
CCn1ncc(Br)c1C(=O)N(C)C12CC3CC(CC(C3)C1)C2	1	6.1	-4.5
OCCSCc1ccccc1	x	x	-8.0
COc1ccccc1OCCN1CSC(=S)N(C)C1	x	34.5*	x
CNC/C(Cl)=N/S(=O)(=O)c1ccc(C)cc1	x	x	-1.1
SMILES	MT1-MMP txn act	Measles CPE	Smad3 inh
Cc1cc(N2CCN(C(=O)c3ccco3)CC2)n2ncnc2n1	1.1	3.0	x
Nc1nc(SCC(=O)C2CCC(Br)CC2)c2[nH]cnc2n1 (stereo not given)	x	x	8.3
Cc1cccc(C(C)Nc2ccc([N+](=O)[O-])cn2)c1 (stereo not given)	x	42.5*	x
CC(=O)NCCOc1cccc(OCCNC(C)=O)c1	1.5	6.8	-8.7
c1ccc(C[C@@H](Nc2cccnc2)c2ccccc2)cc1	x	x	-10.5
O=Nc1c(O)n(Cc2ccc(Cl)c(Cl)c2)c2ccccc12	x	21.3	x
COc1ccc(/C=C(/NC(=O)/C=C/c2ccccc2)C(=O)N2CCOCC2)cc1	x	10.8	x
NS(=O)(=O)c1cc(C(=O)O)c(O)c2ccccc12	x	x	17.3
CCc1cccc(NC(=O)Cn2cccc2)c1	1.1	50.5*	0.9
Cc1ccc(-c2cc(C)nc3ncnn23)cc1	1.2	46.7*	5.3
Sc1ccc2ccccc2c1CNCc1ccccc1	x	x	-6.0
C=C1C(=O)C=C2CN(C(=O)c3ccccc3)[C@@](Cc3ccc(OC)cc3)(C(=O)OC)[C@@H]12	1.1	x	x
O=C(Oc1ccc2cc(Br)ccc2c1)N1CCCCCC1	x	7.8	x
CCCCn1cnc2c(c1=O)c1nc3ccccc3nc1n2Cc1ccc2c(c1)OCO2	1.1	x	2.7
COc1cc(/C=N/n2c(C)n[nH]c2=S)ccc1OCc1ccc(F)cc1	x	121.8*	x
CCCCn1c(N)c(N(CCC(C)C)C(=O)CSc2nnc3ccccn23)c(=O)[nH]c1=O	1.1	10.9	0.6
O=C(Nc1ccc(OC(F)F)c(Cl)c1)Nc1ccc2c(c1)OCO2	1.3	41.4*	-12.7
CCNC(=S)NNC(=O)C1CCCCC1	x	28.4*	x
C[C@H]1CCC/C=C\[C@@H]2C[C@H](OC(=O)CN(C)C)C[C@H]2[C@@H](O)/C=C\C(=O)O1	x	x	4.8
